High-throughput results from PubChem BioAssay.
A selection: hits, their analogues and other compounds. The true share with any hit is near 1.2%.
Platelet DG rel = platelet dense granule release activity; AID 1663; 300,000 tested, 0.22% active; inhibition, %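 (compounds screened at 7.5 µM in platelet-rich plasma)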; human platelet-rich plasma, SFLLRN dense granule ATP release, luminescence;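 active = mean replicate score, as percent of positive control, at or above 50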
MIN6 prolif = MIN6 beta-cell proliferation induction. proliferation, % at 10 µM. 330,000 tested, 0.29% active. MIN6 cells proliferation, ATPlite luminescence, 48 h; cells starved in 0.2% serum; 100% = growth in 10% serum. AID 2380;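 active = compounds whose signal lies at least 3.5 SD above the mean of all wells on their plate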;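 also: 0% = DMSO-treated cells in low-serum medium and 100% = 10% serum control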
NTR1 ag = agonists of human neurotensin receptor NTR1. 330,000 tested, 0.17% active. NTR1-U2OS beta-arrestin-GFP spot imaging, agonist mode. activation, % at 20 µM;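 active = activation at or above 40% of the spot to cytoplasm intensity ratio, with at least 20 cells analyzed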;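 also: 0% = DMSO without peptide and 100% = 100 nM NTR1 peptide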
GRK2 inh = blocks RNA aptamer binding to human GRK2. bead flow cytometry, FAM-aptamer displacement from GRK2. inhibition of aptamer binding, % at 10 µM. 330,000 tested, 0.59% active. AID 488847;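 active = inhibition of aptamer binding above 40%, roughly 3 SD of noise, on plates passing a quality check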;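 also: median bead fluorescence of bound FAM aptamer so fluorescent compounds give negative values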
Target sequence (P25098 whole entry, looked up): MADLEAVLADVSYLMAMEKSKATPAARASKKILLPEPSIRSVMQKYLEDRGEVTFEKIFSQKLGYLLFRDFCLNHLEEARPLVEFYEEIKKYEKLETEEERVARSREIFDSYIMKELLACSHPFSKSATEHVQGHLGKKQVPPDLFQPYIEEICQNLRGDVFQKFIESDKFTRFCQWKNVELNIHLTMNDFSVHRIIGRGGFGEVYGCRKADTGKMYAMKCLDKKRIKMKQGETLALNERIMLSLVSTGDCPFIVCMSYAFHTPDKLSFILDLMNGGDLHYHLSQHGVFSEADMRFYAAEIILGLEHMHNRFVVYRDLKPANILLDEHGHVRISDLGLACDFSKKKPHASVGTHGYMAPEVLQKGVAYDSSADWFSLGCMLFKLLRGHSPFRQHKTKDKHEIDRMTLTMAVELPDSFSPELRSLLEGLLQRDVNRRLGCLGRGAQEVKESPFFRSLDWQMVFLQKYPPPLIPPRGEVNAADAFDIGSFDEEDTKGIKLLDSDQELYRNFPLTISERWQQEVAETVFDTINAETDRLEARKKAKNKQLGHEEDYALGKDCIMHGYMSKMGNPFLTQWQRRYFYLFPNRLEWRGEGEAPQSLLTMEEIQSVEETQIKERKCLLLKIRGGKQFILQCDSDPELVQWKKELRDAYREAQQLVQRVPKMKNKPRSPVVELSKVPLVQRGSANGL
* hit, by the source's call; / = no result shown.

SMILES	Platelet DG rel	MIN6 prolif	NTR1 ag	GRK2 inh
Cc1ccc(C)c(N2C(=N)S/C(=C\c3ccc(-c4ccccc4C(=O)O)o3)C2=O)c1	-2.6	/	/	0.0
O=C(O)C1Nc2c(cccc2C(F)(F)F)C2C=CCC12 (configuration not stated)	3.7	/	/	75.0*
COc1ccc(C(=O)NN2CCOCC2)cc1	-0.6	6.8	-0.1	1.0
Cc1ccc2c(c1)C1C=CCC1C(C(=O)O)N2 (configuration not stated)	14.2	/	/	68.0*
COc1cccc(CNC(=O)C2CCCN(c3nn4c(=O)cc(C)nc4s3)C2)c1 (configuration not stated)	/	-3.3	-0.8	4.0
COc1ccc(OCc2cc(C(=O)O)c(C)o2)cc1	-2.2	1.7	0.3	64.0*
CCn1c(=N)n(CC(=O)c2ccc(Br)s2)c2ccccc21	-0.2	-5.3	2.8	5.0
COc1ccc(OC)c(C(C[N+](=O)[O-])c2c(C)cc3ccccn23)c1 (configuration not stated)	-5.0	-4.0	50.4*	7.0
O=C(O)c1cccc(-n2cccc2/C=C2\SC(=O)N(Cc3ccccc3F)C2=O)c1	4.3	-1.8	0.4	45.0*
Cc1ccc(C)c(NC(=O)c2cc(S(=O)(=O)N3CCOCC3)cn2C)c1	110.9*	1.7	0.5	2.0
Oc1ccc(/C=N/Nc2nccnc2Cl)c(O)c1	135.3*	-4.1	2.6	0.0
CC(Nc1cc(C)cc(C)c1)=[N+](C)CCNS(=O)(=O)c1ccc(Cl)cc1	-16.9	-4.6	1.3	48.0*
O=C(Cn1cnc2cc([N+](=O)[O-])ccc2c1=O)NC1CCS(=O)(=O)C1 (configuration not stated)	3.8	-1.7	0.1	1.0
CCCN1C2=C(C(=O)CC(C)(C)C2)C(c2ccc(F)cc2)C2=C1c1ccccc1C2=O (configuration not stated)	22.0	-4.5	6.8	0.0
O=C1NCN(c2ccccc2)C12CCN(CCCC(c1ccc(F)cc1)c1ccc(F)cc1)CC2	-3.9	-8.2	40.2*	6.0
Cc1cccc(/C(N)=N/OC(=O)c2ccc3c(c2)OCO3)c1	64.2*	0.0	0.9	0.0
CN(Cc1ccccc1)C(=O)c1[nH]cnc1C(=O)Nc1ccc(Cl)cc1	/	-6.1	5.2	1.0
Cc1ccc(NC(=O)C2CCCC2)cc1Cl	12.0	-2.6	1.4	0.0
C/C(=N\NC(=O)CCCOc1ccc(Cl)cc1C)c1ccc(C)o1	-2.2	0.0	7.1	90.0*
O=C(CSCc1ccco1)c1cccs1	85.4*	-2.0	2.2	8.0
Cc1cccc(/N=C/c2sc3ccccc3c2O)n1	51.5*	-0.9	0.1	0.0
COc1ccccc1CNC(=O)/C=C/c1ccc(S(=O)(=O)NCc2ccco2)cc1	0.8	2.2	-0.9	62.0*
COc1ccc(C(c2sc3nc(C)nn3c2O)N2CCCCC2)cc1 (configuration not stated)	58.9*	-2.4	-1.7	0.0
CCOC(=O)c1cc2c(OC)ccc(OC)c2n1CC(=O)c1ccccc1	2.9	-3.0	3.9	0.0
COc1ccc(-c2cc(-c3ccc(Cl)cc3)c(C#N)c(SCC(=O)O)n2)cc1	6.4	-5.1	4.3	7.0
SMILES	Platelet DG rel	MIN6 prolif	NTR1 ag	GRK2 inh
Cc1cc2ccccc2n1CCNC(=O)C1CC1	-7.6	-3.5	0.3	32.0
CCN(CC)C(=O)[C@H]1C[C@H](CC(=O)NC(C)(C)C)C(=O)N2CCc3c([nH]c4cc(CCC(=O)N(C)C)ccc34)[C@]12C	/	/	-0.5	50.0*
CN1CCc2nc(SCC(=O)Nc3ccc(F)cc3)c(C#N)cc2C1	10.3	-3.2	-2.3	57.0*
CCOC(=O)C1CCN(c2cc3c(cc2NC(=O)c2cc(OC)ccc2Br)n(C)c(=O)n3C)CC1	23.2	-3.9	8.8	0.0
Cn1nc(C(=O)Nc2nc3ccc(S(C)(=O)=O)cc3s2)ccc1=O	53.0*	-1.6	-0.4	0.0
O=C(OCCc1cc2ccccc2c(=O)o1)N1CCOCC1	/	-2.0	-1.7	0.0
CCOC(=O)C1(Cc2cccc(OC)c2)CCN(CC=C(C)C)CC1	57.4*	0.9	-0.2	2.0
Cc1ccc(NC(=O)c2nc[nH]c2C(=O)NCCCCCNC(=O)OC(C)(C)C)cc1	/	-2.1	10.2	0.0
COc1ccc(OC)c(-c2nc(CN3CCCCC3c3cccnc3)c(C)o2)c1 (configuration not stated)	10.6	5.5	-1.1	0.0
Cc1cc(O)c(CN(C)C)c2c1C(=O)/C(=C/c1ccco1)O2	-2.2	4.0	0.8	5.0
C/C=C(\C)C(=O)NCCN1C2=NC[C@@H](C)N2C[C@@H]1Cc1ccc(OC)cc1	-11.7	-0.9	2.4	0.0
CN(CC(=O)Nc1ccc(Cl)cc1)C(=O)CCc1nc2sc3c(c2c(=O)[nH]1)CCCC3	7.0	-3.1	0.7	34.0
